The campaign covered roughly 31,000 sequences. About 1,400 (4.5%) were called active. The entries come from a sample that favours actives as a whole. A number with no mark means an inactive call.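 The calls were made as follows: active = median seed-adjusted z-score above 1 or below -1; inactive = the rest.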

The test is described as follows: Novel Modifiers of Survival Motor Neuron (SMN) Protein: Gene Identification via Genome-wide siRNA Screen.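 Also: luminescence tracks full-length SMN protein made from the SMN2 reporter.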 To be noted: HEK293T SMN2-luciferase reporter, siRNA knockdown, 72 h; actives lie on both sides. The method in brief: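 HEK293T cells stably carrying an SMN2 promoter/splicing cassette–luciferase reporter were reverse-transfected with 1 pmol siRNA per well (druggable-genome library, 3 siRNAs per gene) and grown 72 h at 37 °C. Luminescence, normalized to negative-control siRNA and log10-transformed, was scored as MAD.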
(Reporter assays use an easily measured gene product as a stand-in for the process of interest.)
In the case of GGAGGGCAUUGUCACUAAATT against MCM3, the median seed-adjusted z-score is 0.339.

For GGCUAUAAUAGACACGAGATT against CDH6, the median seed-adjusted z-score is 0.

CAUCUGACCCUAACUGAAATT against ZMYND10: the median seed-adjusted z-score is 0.255.

In the case of GCAUUGAUCCUCAGAGUAATT against PTPRU, the median seed-adjusted z-score was 0.

Take GGAUCGUGGUCUUUCCAAATT against FNTA: the median seed-adjusted z-score is 1.04 (active).

For the sequence UGCUGGUGUUUAAACCCAUTT against C5AR1, the median seed-adjusted z-score is 0.366.

In the case of CAAGAAUUCCGAUUUCCAATT against GNGT2, the median seed-adjusted z-score was -0.289.

On to GCAAUUACAUGAGCGAGCATT against PLK1, for which the median seed-adjusted z-score is -2.57 (active).

Turning to GCUACAUCUUUAUAAGGGATT against IL12RB2, the median seed-adjusted z-score is 0.368.

For GGAUGAUCGUGACAAGUUUTT against ATP1B3, the median seed-adjusted z-score was -0.225.

Consider CACUAACUGAUUUACAAGATT against UBE2J1, for which the median seed-adjusted z-score is -1.2 (active).

Regarding AUACCUGAACAGUCCCUCATT against NOBOX, the median seed-adjusted z-score is -0.426.

For the sequence GACUCCCUGCUUUCAAUAATT against SALL2, the median seed-adjusted z-score was 0.504.

Take GGACUUUGAUUGCUAGCAATT against CTRC: the median seed-adjusted z-score is -0.104.

Regarding CCCAGAAGAUGACCACUCATT against PDXDC1, the median seed-adjusted z-score was 0.665.

For the sequence CCUCGAUAUUUUAACCUUUTT against EID2, the median seed-adjusted z-score is -1.04 (active).

For GGAUCACUCUAACAUCGGATT against PDE1C, the median seed-adjusted z-score is 0.157.

Regarding GAUACUCGUAUUAAGCCUATT against USP32, the median seed-adjusted z-score is 0.484.

With CGGGAGUGGUUUUCAGAGATT against APOC1, the median seed-adjusted z-score was 0.

Consider CGGCGGAGUUUAUAGAUAATT against BCKDHA, for which the median seed-adjusted z-score is -0.299.

Regarding UCCACUGCCCAAUAAAUAUTT against PYDC1, the median seed-adjusted z-score was -1.44 (active).

Consider GGAAGAUUCAGUUAACAUUTT against NUDT3, for which the median seed-adjusted z-score was 0.674.

Regarding GAAGCUUGAUCUAAUUAUATT against ZNF182, the median seed-adjusted z-score was 0.

Consider GGAUGCAGAACGACGUGAATT against SLC25A10, for which the median seed-adjusted z-score is -0.571.

CCUCAACUCGUGAAGAAGATT against GPRC5A: the median seed-adjusted z-score was -0.56.

In the case of CCUGUAGAUUUGUCAACUATT against RANBP2, the median seed-adjusted z-score was 1.53 (active).

For GCUCGAGUGGAAGAACUCATT against GLMN, the median seed-adjusted z-score was 0.

For CCUAUGAUAUGGUUCCAGATT against COX5A, the median seed-adjusted z-score is -0.348.

As to GAUUCUAGGAUAAGCACUATT against KLK8, the median seed-adjusted z-score was 0.736.

For the sequence GCAGAACUGCUGCUACAGATT against ANKZF1, the median seed-adjusted z-score is 0.176.

As for GAGCUGAACUUGUCAUUCUTT against RANGAP1, the median seed-adjusted z-score was -0.0379.

GACAGACUGUGCAUAUGUATT against GPR15: the median seed-adjusted z-score is 0.101.

Consider CGGUGGGAUGGGAACGAAATT against DRAP1, for which the median seed-adjusted z-score is 1.08 (active).

For GCUGAAUAUCUACACGGAATT against SLCO4A1, the median seed-adjusted z-score was -0.0802.

For the sequence GUCAAAGAGUGACAACUUUTT against CALB2, the median seed-adjusted z-score is 0.

For GCCUUACAACUCUAAUGAATT against ZNF519, the median seed-adjusted z-score is 0.0162.

For GGGAUAAAUUUGACGUGGATT against SPAG1, the median seed-adjusted z-score is 0.413.

On to UCACUUUCCCUGUAAAUAUTT against CD84, for which the median seed-adjusted z-score was 0.629.

Turning to GCGAGGGCCUUUUUGAGUATT against CRYAA, the median seed-adjusted z-score is -1.03 (active).

GCUCAGCCCUUACUGUACATT against ZNF569: the median seed-adjusted z-score is 0.425.

For the sequence CACUCAGCGUGGACCAUUUTT against HCN3, the median seed-adjusted z-score was 0.301.

As to GCCUUCUGAUGGUAGAUCUTT against RANBP17, the median seed-adjusted z-score is -0.123.

GCUCCACCGAGAUUCCUGATT against TCEB1: the median seed-adjusted z-score was 1.08 (active).

As for GAGAGACCCUCGUCCUUUATT against CYP20A1, the median seed-adjusted z-score is -0.796.

Regarding GGAGUUUCCAGAUCUCAAATT against LGR6, the median seed-adjusted z-score was 0.237.

As for GGAUGAGGUCUUCACCAAATT against NENF, the median seed-adjusted z-score was -0.778.

As to GACCUAUCCUUGCACCAGATT against ECT2, the median seed-adjusted z-score was 0.04.

For the sequence CGCUGAUUUUCGAGUGUAATT against EHMT2, the median seed-adjusted z-score is 0.295.

For the sequence CCAUCAUGCUUGAUCGGGATT against SLC4A4, the median seed-adjusted z-score is 0.43.

Consider GCACCGAACCCGUCUAUCATT against POU3F4, for which the median seed-adjusted z-score is -0.314.

Consider CAGAAGUUGUGCAAUCCAATT against ADAM32, for which the median seed-adjusted z-score was 1.75 (active).

Take GAGCCUCUAUUAAUGGACATT against RASSF6: the median seed-adjusted z-score is -0.592.

Regarding CCAUGAAUUCUUACUUUUATT against VAC14, the median seed-adjusted z-score is 0.0825.

In the case of GGAAGAAUGUGGUUUGCGATT against GFOD2, the median seed-adjusted z-score is -0.0447.

On to GAGUUAAGGAGGUAGAUGATT against SNX5, for which the median seed-adjusted z-score is -0.141.

In the case of CGAUUAUUGUGAGCCUAAUTT against JAG1, the median seed-adjusted z-score was -0.32.

Turning to CACCUACUGUAGAGGUGAATT against GPRC6A, the median seed-adjusted z-score is 0.

For GCAUGAUGGAUGUUGAUCATT against CCT5, the median seed-adjusted z-score was 0.

Consider GGUUCGAGGUAAACCCUAATT against CTPS2, for which the median seed-adjusted z-score was 1.08 (active).

In the case of GGACAUGAACCUUAACGAATT against DIAPH2, the median seed-adjusted z-score was -0.0149.

On to GGAGCAAAACAGAUCUUGATT against PINX1, for which the median seed-adjusted z-score is 0.11.

GAAGGACCCAGAUCUCUUUTT against ADCK1: the median seed-adjusted z-score is -0.177.

GAUCAAACCUUGUAUCUCUTT against ARG2: the median seed-adjusted z-score was -0.796.

On to CCAAAGGAGUCAGCACUGUTT against PLXNA1, for which the median seed-adjusted z-score was 0.

Take GGAUCGUAAAAAUAGCAAATT against DGKA: the median seed-adjusted z-score was -1.36 (active).

With CCCAAGAACUGCUACGUCATT against SMPD2, the median seed-adjusted z-score is -0.406.

For the sequence CCGCCUUUCAAGAACGUAATT against IARS, the median seed-adjusted z-score is -0.198.

In the case of GGAGACUUACUACCUAUAATT against PARD6B, the median seed-adjusted z-score is 0.315.

On to CAGUGGAUGUUAUUCCUCATT against RNF128, for which the median seed-adjusted z-score is -0.377.

In the case of GGAUACCCAAUGCAAAUUATT against MMP16, the median seed-adjusted z-score is 0.144.

AAUCACAACUCCUAAAAGATT against POLR2J3: the median seed-adjusted z-score is -5.42 (active).

Consider CGAAGUUUCCUAUAGAGGATT against PCDHGA10, for which the median seed-adjusted z-score is 0.0621.

As to GGCAGAUCCUGACCUUUGATT against PRMT7, the median seed-adjusted z-score is 0.204.

In the case of GCAACCCACCAAUAACUAATT against ADAM29, the median seed-adjusted z-score is 0.904.

Regarding GCCUCAGUGUUAUUCGAUATT against MAP1B, the median seed-adjusted z-score is 0.139.

Regarding GGCAGUGUUUAUUUACUAUTT against RHBDL2, the median seed-adjusted z-score is 0.0701.

GGAUUACAGGAGACCCAUATT against FUBP1: the median seed-adjusted z-score is -1.52 (active).

As for GUCAGUUGUUAGAACAUAATT against TRIM24, the median seed-adjusted z-score was -0.22.

As to GUGGAACAAUUGUAACAGATT against ETF1, the median seed-adjusted z-score is -1.12 (active).

On to GCAAAACAGCGGCAGAACATT against ATP8B2, for which the median seed-adjusted z-score was -0.268.

For the sequence GCACCUACUUCAUCUAUAGTT against EDA, the median seed-adjusted z-score was 0.316.

As to GGAUGAUCAUGAGCGGCAATT against PHKG1, the median seed-adjusted z-score is -0.153.

For the sequence UCAUCUUCAUCGACCGGAATT against AGPAT1, the median seed-adjusted z-score is -1.38 (active).

On to GAUGAUAUCCUACUAGGCATT against CD302, for which the median seed-adjusted z-score was 0.0818.

Turning to CCAACGAACUCCUUACUUATT against SCP2, the median seed-adjusted z-score was 0.413.

Consider GCUUCCCGAUUAACUGAAATT against MECP2, for which the median seed-adjusted z-score is -0.332.

As for AAUUCUACGAGUCCAAGUATT against GPS1, the median seed-adjusted z-score was 0.205.

For GGCUGACAGUAGCUAAGCUTT against RAPGEF4, the median seed-adjusted z-score was -0.197.

With GCAAUAGUCAGGAGCGAUATT against PPP1R10, the median seed-adjusted z-score is 1.41 (active).

In the case of GAACCAUGGAUGGUGAUAATT against ZNF287, the median seed-adjusted z-score is 0.0213.

With CGAAAGAGGCAAAUAUGAATT against CBX3, the median seed-adjusted z-score is -0.893.

Take CCUAUGGACUGAACAGGGATT against ZDHHC3: the median seed-adjusted z-score is 0.229.

As to GCAAAUCGCUAGCAUCAUUTT against MLL2, the median seed-adjusted z-score is -2.11 (active).

Consider GCAUUUAGGUACCAGCUCATT against SLC39A2, for which the median seed-adjusted z-score was 0.0602.

Consider CCGGGUUAAUUACCACCUUTT against MTHFR, for which the median seed-adjusted z-score was 0.

As to GGAUGGACUUUAUCCAGCATT against TM7SF4, the median seed-adjusted z-score was 0.0246.

Take ACAUAACCGUUCUUCGAGATT against GTPBP2: the median seed-adjusted z-score was -0.166.

With GAAUUAAAGAUUUGGUUGATT against EFCAB1, the median seed-adjusted z-score is -0.719.

With GAUUAAUCCUUCAAUGAUUTT against TAF9B, the median seed-adjusted z-score was -0.0247.

Regarding GAGCAAGACUUCUACGUGATT against SERPINA5, the median seed-adjusted z-score is -1.01 (active).

Take CAAAGACAAGGUCCCAUUUTT against IFI35: the median seed-adjusted z-score is 0.105.

For AGGCUGCGUUUGGACCAGATT against PAPLN, the median seed-adjusted z-score is -0.186.

Turning to AGAUCAUUGCUUUCAGUGATT against PRDX1, the median seed-adjusted z-score is 0.288.

Regarding UGAUAGAGAUCAACCCAUATT against PSMB5, the median seed-adjusted z-score is -1.37 (active).

As to UCUUCUAAAUACUUCCUAATT against GJC3, the median seed-adjusted z-score is -0.137.

For GGUUGACUCAGAUACUACATT against CENPE, the median seed-adjusted z-score was 0.298.

On to CCAUGUGAGUGUAAGCAGUTT against ZNF490, for which the median seed-adjusted z-score is 0.00954.

The values are drawn from PubChem BioAssay AID1347426 (Functional Genomics Laboratory (NCATS/FGL), 2020).
